# Assay results taken from the supplement of paper PMC8728848.
# The full list was thinned out, with the strongest signals kept by preference.
# B1: cFel (Cyprinus carpio), P68512 (protein)
# chain: LDCTVIDGNLKQIDAGSGSVVGVNNLNETFVLIDNVFTKISGSLKHFSVGPAGQLGVNTANNIFKYQSGGFVQLAGLLKQVDAGGDQIIAGVNMYDDIYCLNMDANNKWPSSNTPWVQINGKLKYYSCGPYSCWGVNSNDQIFIMKDVSSNVCSGSGSFINIPGLLSMIEVATDGSVFGVNSQGNLYQRTGVTRSKPDGTDWISMVACPNGHKHVSFDLGVLWLVCVDGSIRKCILTD
# Tests used:
# Experiment in all cases: glycan array binding signal (z-score within array); higher = stronger binding
# Conditions in all cases: glycan notation: IUPAC condensed, linker removed
# GlcNAc(b1-3)Man = molecular target: GlcNAc(b1-3)Man
# Summary of the method: (§1)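 Negative Z-scores can be read as non-binding. The Z-score is calculated within each array and then averaged across arrays of one protein sequence at different concentrations or buffers and across linkers. Arrays, 3228 in all, were curated from the Consortium for Functional Glycomics database and kept only where the protein sequence was available.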
# [1] = molecular target: GlcNAc(b1-4)[GlcNAc(b1-6)]GalNAc
# Summary of the method: as §1
# [2] = molecular target: Man(a1-3)[Man(a1-6)]Man(a1-6)[Man(a1-2)Man(a1-3)]Man(b1-4)GlcNAc(b1-4)GlcNAc
# Summary of the method: as §1
# [3] = molecular target: Neu5Ac(a2-3)Gal(b1-3)GlcNAc(b1-2)[Neu5Ac(a2-3)Gal(b1-3)GlcNAc(b1-4)]Man(a1-6)[Neu5Ac(a2-3)Gal(b1-3)GlcNAc(b1-2)Man(a1-3)]Man(b1-4)GlcNAc(b1-4)GlcNAc
# Summary of the method: as §1
# [4] = molecular target: Neu5Ac(a2-3)Gal(b1-4)GlcNAc(b1-2)Man(a1-3)[GlcNAc(b1-4)][Neu5Ac(a2-3)Gal(b1-4)GlcNAc(b1-2)Man(a1-6)]Man(b1-4)GlcNAc(b1-4)GlcNAc
# Summary of the method: as §1
# [5] = molecular target: Neu5Ac(a2-3)Gal(b1-4)GlcNAc(b1-2)[Neu5Ac(a2-3)Gal(b1-4)GlcNAc(b1-4)]Man(a1-3)[GlcNAc(b1-4)][Neu5Ac(a2-3)Gal(b1-4)GlcNAc(b1-4)Man(a1-6)]Man(b1-4)GlcNAc(b1-4)GlcNAc
# Summary of the method: as §1
# [6] = molecular target: Neu5Ac(a2-3)Gal(b1-4)GlcNAc(b1-6)GalNAc
# Summary of the method: as §1
# [7] = molecular target: Neu5Ac(a2-3)Gal(b1-4)[Fuc(a1-3)]GlcNAc(b1-3)Gal(b1-4)[Fuc(a1-3)]GlcNAc(b1-3)Gal(b1-4)[Fuc(a1-3)]GlcNAc
# Summary of the method: as §1
# [8] = molecular target: Neu5Ac(a2-6)Gal(b1-4)GlcNAc(b1-3)[Neu5Ac(a2-6)Gal(b1-4)GlcNAc(b1-6)]GalNAc
# Summary of the method: as §1
# [9] = molecular target: Neu5Gc(a2-3)Gal(b1-3)GlcNAc
# Summary of the method: as §1
# [10] = molecular target: Neu5Gc(a2-6)Gal(b1-4)GlcNAc
# Summary of the method: as §1
# Neu5Gc(a2-6)GalNAc = molecular target: Neu5Gc(a2-6)GalNAc
# Summary of the method: as §1
binder,measurement,setting,value
B1,glycan array binding signal (z-score),GlcNAc(b1-3)Man,3.22
same,glycan array binding signal (z-score),[1],-0.003
same,glycan array binding signal (z-score),[2],0.309
same,glycan array binding signal (z-score),[3],0.972
same,glycan array binding signal (z-score),[4],3.12
same,glycan array binding signal (z-score),[5],-0.578
same,glycan array binding signal (z-score),[6],-0.95
same,glycan array binding signal (z-score),[7],-1.09
same,glycan array binding signal (z-score),[8],3.16
same,glycan array binding signal (z-score),[9],2.89
same,glycan array binding signal (z-score),[10],-1.34
same,glycan array binding signal (z-score),Neu5Gc(a2-6)GalNAc,0.828
